Each structure is given as a SMILES string. The whole screen tested about 140,000 compounds, of which about 240 (0.17%) were called active. Another 9% or so got no clear call; they are omitted. Calls follow the shape of the dose curve; as a rule, active = well fitted inhibition curve with a large enough effect; inconclusive = small, poorly fitted or top-dose-only effect; inactive = no such curve, though single readings can be large or run the other way. Shown is part of a subset that was picked to be rich in actives. Where a call stands in place of a potency, no number is given.
Potency is read from the fitted curve at half-maximal effect.

The nature of the assay: Primary qHTS assay for inhibitors of alpha-synuclein gene (SNCA) expression. Also: nearly all actives have a fitted effect of over 45% in size. The settings on record: HEK-293 SNCA-luciferase knock-in, luminescence, 24 h; series mostly up to 57.2 µM. From the text:
Assay Submitter (PI): Daniel R. Scoles Ph.D.
Department of Neurology, University of Utah, Salt Lake City, Utah
Accumulation of alpha-synuclein is a main underlying pathological feature of Parkinson's disease (PD) and alpha-synucleinopathies, for which lowering expression of the alpha-synuclein gene (SNCA) is a potential therapeutic avenue. Using a cell-based luciferase reporter of SNCA expression we performed a quantitative high throughput screen (qHTS) of 155,885 compounds in dose response. The screening assay was generated using genome editing to insert the luciferase gene downstream and in frame of the SNCA gene in HEK-293 cells (1). A viability counterscreen using GF-AFC was used to eliminate cytotoxic and false positive compounds. After in silico analysis (clustering, removal of frequent hitter nuisance chemotypes), inhibitor compounds from the primary screen were selected for follow up and re-tested at 11-doses in the SNCA-luc cells (luciferase and GF-AFC confirmation), and in CMV-luc expressing cell line to flag general transcriptional repressors.
Described herein are the results of the primary screen for SNCA inhibitors; decrease in luciferase signal (inhibition of the SNCA gene expression) is the desired output for this assay.
1. Dansithong, W., Paul, S., Scoles, D. R., Pulst, S. M., and Huynh, D. P. (2015) Generation of SNCA Cell Models Using Zinc Finger Nuclease (ZFN) Technology for Efficient High-Throughput Drug Screening. PLoS ONE 10, e0136930.
SEQUENCE No. (e.g., 1, 2, 3, etc.); […] (e.g., Cells, Incubation, Reagent, etc.); VALUE; DESCRIPTION
1; Cells; 4 uL; Dispense 1500 HEK-293-SNCA-luc cells/well into Greiner 1536-well white / solid bottom tissue culture treated plate. The plate was covered with metal lids with gas-exchange holes.
2; Incubate; 24 hours; Incubate at 37C, 5% CO2, 95% RH.
3; Compounds; 23 nL; Compounds and controls were transferred via a Kalypsys Pin Tool (Wako USA) equipped with a 1536-slotted pin array. The plate was covered with metal lids with gas-exchange holes.
4; Incubate; 24 hours; Incubate at 37C, 5% CO2, 95% RH.
5; Dispense; 1 uL; Dispense Gly-Phe-7-amino-4-trifluoromethylcoumarin (GF-AFC, prepared at 125 uM in PBS) was added. The plate was covered with metal lids with gas-exchange holes.
6; Incubate; 30 min; Incubate at 37C, 5% CO2.
7; Detector; Fluorescence; Measure fluorescence with ViewLux microplate reader (PerkinElmer) equipped with 405/10 excitation and 540/25 emission filters.
8; Dispense; 3 uL; Dispense ONE-Glo ([…]) lucifase detection reagent was added to each well. Plates were covered with metal lids with gas-exchange holes.
9; Incubate; 15 min; Incubate at room temperature.
10; Detector; Luminescence; Measure luminescence with ViewLux microplate reader (PerkinElmer) equipped with clear filters.
NOTES (numbers refer to sequence above)
1; HEK-293-SNCA-luc were cultured and suspended in phenol-red free DMEM (4.5 g/L glucose, 25 mM HEPES, cat #21063 (Thermo)).
3; Compounds were added to the assay plate in an 11-point intra plate dose response, 1:3 titration in DMSO with a final concentration range of […]. Vehicle-only plates, with DMSO being pin-transferred to every well, were inserted at the beginning of screening runs to confirm expected assay performance. Activity was normalized to wells containing medium only (-100% activity, full inhibition) and SNCA-luc cells treated with DMSO vehicle control (0% activity), contained on the same plate as test samples.
10; Signals were analyzed, and dose-response curves were fit using the Hill equation. Compounds in curve classes -1.1, -1.2, -2.1, -2.2 in the SNCA-luc assay were considered active. Compounds were eliminated from further consideration if also active (curve class -1.1, -1.2, -1.3, -1.4, -2.1, -2.2, -2.3, -2.4) in the GF-AFC cytotoxicity assay.
(In general: In qHTS, concentration-response curves come from the screen itself.)
On to `COc1cccc(-c2ccnc3nc(Cc4cc(F)cc(F)c4)nn23)c1`, for which the Potency result was “inactive”.

Consider `O=C(NCc1cccc(F)c1)c1cccnc1N1CC2CC(C1)[C@H]1CCCC(=O)N1C2` (some centres not stated), for which the Potency entry is “inactive”.

With `O=C(c1ccccc1C1CCNC1)N1CCN(C/C=C/c2ccccc2)CC1` (configuration not stated), the Potency entry is “inactive”.

In the case of `COCc1nc(C2CC(N)C2)cc(N2CCC(c3[nH]ncc3C)CC2)n1` (configuration not stated), the Potency result was “inactive”.

On to `COc1ccc(-c2cc3nc4c(c(=O)n3[nH]2)CCN(C(=O)c2ccccc2C)C4)cc1`, for which the Potency result was “inactive”.

In the case of `Cc1c(Cl)cccc1NC(=O)N(C)CC1CCOC1` (configuration not stated), the Potency entry was “inactive”.

As to `C=CCn1nc(C(=O)N2CCOCC2)c2c1CCC(NCC1(c3ccccc3)CCCCC1)C2` (configuration not stated), the Potency result was “inactive”.

On to `COc1ccc(-c2ccnc(N[C@H]3CO[C@H]4[C@@H]3OC[C@H]4OC(=O)Nc3cccc4ccccc34)n2)cc1`, for which the Potency entry is “inactive”.

As to `O=C(C1CCC(Cn2c(=O)c3sccc3n(Cc3ccccc3F)c2=O)CC1)N1CCCCC1` (configuration not stated), the Potency was 25.1 µM (active).

Consider `COc1ccc(NC(=O)c2c(C)oc3ccn(Cc4ccc(F)cc4)c(=O)c23)c(OC)c1`, for which the Potency entry was “inactive”.

On to `Cc1ccc(CN2CCOc3cc([S+](=O)([O-])N(C)C)ccc3C2)c(F)c1`, for which the Potency result was “inactive”.

For the molecule `O=C(C1CCCN(Cc2cccc(-c3ccc(F)cc3F)c2)C1)N1CCN(Cc2ccccc2)CC1` (configuration not stated), the Potency result was “inactive”.

Consider `CC[C@H]1CN(C(=O)c2ccc(F)cc2)CC[C@H]1CC(=O)N[C@@H](CO)CC(C)C`, for which the Potency result was “inactive”.

For `O=C(CSc1nccn1-c1ccc(F)cc1)Nc1cccc2ccccc12`, the Potency result was “inactive”.

On to `COc1ccc(-c2cc(N3CCCC(NC(=O)c4cccc(Cl)c4)C3)n[nH]2)cc1` (configuration not stated), for which the Potency entry was “inactive”.

Take `COc1ccc(-c2nc3ccncc3[nH]2)cc1`: the Potency is 10 µM (active).

For the molecule `O=C(c1cccs1)N1CC[C@H](c2nnc(Cc3c[nH]c4ccccc34)o2)C1`, the Potency entry was “inactive”.

Turning to `CCOc1cc(C)c(CN2C[C@@H](CN(C)C)C[C@H](CO)C2)cc1C(C)C`, the Potency entry is “inactive”.

Take `CCC(=O)N1CCC2(CC1)OCC(C(=O)NCc1ccccc1)N2C(=O)c1ccc(C)cc1` (configuration not stated): the Potency entry is “inactive”.

As to `O=C1NCc2ccccc2CC12CCCN2Cc1ccccc1OC(F)(F)F` (configuration not stated), the Potency entry is “inactive”.

Turning to `CC(C)(C)C(=O)N1CCc2nc(-c3ccc(Cl)cc3)nc(-c3ccccc3)c2C1`, the Potency entry was “inactive”.

`CCn1ccc(C(=O)N2CCC(C3CCN(C(C)=O)CC3)C2)n1` (configuration not stated): the Potency entry is “inactive”.

In the case of `CCCCn1c(=O)c(C(=O)NCCSC)nc2cccnc21`, the Potency entry is “inactive”.

Turning to `CCOc1cccc(CN2CCC3(CC2)CN(C)CC3COC)c1` (configuration not stated), the Potency entry was “inactive”.

Regarding `CCOc1ccc(NC(=O)CSc2c3c(nc4ccccc24)CCCC3)cc1`, the Potency was 28.2 µM (active).

Take `Cc1cccc(C(=O)N2CCC3(CC2)CC(CC(=O)NCc2ccncc2)CCO3)c1` (configuration not stated): the Potency result was “inactive”.

For `COC(=O)N1CCN(C(=O)c2cccc(-c3ccccc3OC)c2)CC1`, the Potency entry was “inactive”.

As to `COC[C@H]1CCCN1C(=O)C[C@@H]1C[C@H]2O[C@H](CNC(=O)N[C@@H](C)c3ccccc3)[C@@H](O)[C@H]2O1`, the Potency result is “inactive”.

`O=C(O)COc1ccc(-c2nccc3c2C(=O)N(Cc2ccccc2)CC(COc2cccc(C(F)(F)F)c2)O3)cc1` (configuration not stated): the Potency result is “inactive”.

Regarding `O=C1CC2(CCN(C(=O)C3CCCN3C(=O)Cc3ccccn3)CC2)Oc2ccccc2N1` (configuration not stated), the Potency result is “inactive”.

For the molecule `c1cc(-c2nc3ccncc3[nH]2)ccn1`, the Potency entry is “inactive”.

As for `COc1ccccc1NC(=O)Cn1c(-c2ccc(F)cc2)nc(C)c(CCO)c1=O`, the Potency result is “inactive”.

For `CCOc1ccc(NC(=O)CSc2ncnc3c2sc2ccccc23)cc1`, the Potency result was “inactive”.

For the molecule `COc1cccc([S+](=O)([O-])N2CCC3(CC(c4cccnc4)=NO3)C2)c1` (configuration not stated), the Potency result is “inactive”.

For `CCOc1ccc2c(n1)CCN(C(=O)NC1CCCCC1)C2`, the Potency result was “inactive”.

`Cc1cccc(CN2CCC3(Cc4ccccc4CNC3=O)C2)c1` (configuration not stated): the Potency result was “inactive”.

In the case of `COc1ccc(C(=O)N2CCCC2C(=O)N2CCCC2c2nc3ccncc3[nH]2)cc1` (configuration not stated), the Potency result is “inactive”.

On to `Fc1ccc(-c2ccnc3nc(C4CCC4)nn23)cc1`, for which the Potency entry was “inactive”.

For the molecule `Cc1ccccc1C(=O)N1CCC2(CC1)CCN(Cc1cccs1)c1ccccc1O2`, the Potency entry is “inactive”.

On to `COc1cccc(NC(=O)Nc2ccc3c(c2)N(C)C(=O)c2ccccc2S3)c1`, for which the Potency was 20 µM (active).

Take `Cc1ccccc1NC(=O)c1cc2cn(C(C)C)cc2s1`: the Potency entry was “inactive”.

Regarding `COc1ccc(OCC2CCN(CC3(O)CCCNC3)CC2)cc1` (configuration not stated), the Potency entry was “inactive”.

For the molecule `Cc1cc(OC2CN(C(=O)c3ccccc3F)C2)ccc1F`, the Potency result is “inactive”.

For the molecule `C=CCN(C)C(=O)[C@@H](C)C1CC[C@@]2(C)Cc3sc(NS(=O)(=O)c4ccc(Cl)cc4)nc3[C@@H](C)[C@@H]2[C@H]1O` (some centres not stated), the Potency entry is “inactive”.

Regarding `CCOc1ccc(N(CC)C(=O)C2CCN(S(=O)(=O)c3cccc4nonc34)CC2)cc1`, the Potency entry is “inactive”.

Turning to `CCOc1cccc(CN2CCC(Oc3ccc(-c4noc(C5CC5)n4)cc3)C2)c1` (configuration not stated), the Potency entry is “inactive”.

In the case of `COc1ccc(Cl)cc1NC(=O)N1CCCC(Cn2cnc3cccnc32)C1` (configuration not stated), the Potency result was “inactive”.

Regarding `CCOc1ccccc1C(=O)Nc1ccc2c(c1)N(C)C(=O)c1ccccc1S2`, the Potency entry was “inactive”.

As for `CC(C)(C)c1csc(NC(=O)c2ccc3c(c2)OCCN(C2CCC2)C3)n1`, the Potency entry was “inactive”.

Regarding `CN1CCN(C[C@@H]2CN(C(=O)CCc3c[nH]c4ccccc34)C[C@@H]2CO)CC1`, the Potency entry was “inactive”.

Take `Cc1nn2c(c1-c1ccccc1N1CCCC1)N(C(=O)c1ccc(Oc3ccccc3)cc1)CCC2`: the Potency entry is “inactive”.

`CC(C)NC(=O)C1(CCO)CCN(c2ncccn2)C1` (configuration not stated): the Potency result is “inactive”.

As for `Cc1ccc(CNC(=O)CSc2c3c(nc4cc(Cl)ccc24)CCCC3)cc1`, the Potency result was “inactive”.

Turning to `C[C@H](C(=O)N1Cc2ccccc2CC2(CCN(Cc3ccncc3)CC2)C1)c1ccccc1`, the Potency entry is “inactive”.

On to `O=C1NC(=NC2CCCC2)C2(CCCN(Cc3ccsc3)C2)N1c1cc(F)cc(F)c1` (configuration not stated), for which the Potency entry was “inactive”.

Turning to `O=C(C1CCC1)N1CCC(O)(c2csc(CN3CCc4ccccc4C3)n2)CC1`, the Potency entry is “inactive”.

In the case of `Cc1ccc(C(=O)N2CCCN(C(=O)C3CC3)c3ccccc32)cc1F`, the Potency entry was “inactive”.

Regarding `O=C(NCC1CC1)c1ccc2nnc(Cc3ccc(Cl)cc3)n2c1`, the Potency result was “inactive”.

On to `CCN1C(=O)C2CC3(CCN(C(=O)c4nccn4C)CC3)CN2C1=O` (configuration not stated), for which the Potency entry was “inactive”.

Regarding `O=C(COc1ccc(F)cc1)NC1CCc2n[nH]c(=O)n2CC1` (configuration not stated), the Potency result is “inactive”.

As to `CC(=O)Nc1cccc(-c2cn(C)c(=O)n3cc(COc4ccnn4C)nc23)c1`, the Potency result was “inactive”.

As to `COc1ccccc1-n1c(=O)c(C(=O)N2CCN(C(=O)Cc3ccc(F)cc3)CC2)nc2cccnc21`, the Potency result is “inactive”.

Source of the values: PubChem BioAssay AID1671194 (National Center for Advancing Translational Sciences (NCATS), 2021).
